SMARCA2 activ = SMARCA2 (BRM) function activators, primary screen, cell-based, luminescence, high throughput. MG213 cells, MMTV-luciferase reporter, dexamethasone, overnight. activation, % at 9.1 µM. 370,000 compounds, 1% hits; in the data active means activation above about 7.8%
HSF1 inh = HSF1 inhibitors in luciferase reporter cells, primary screen, cell-based, NIH3T3, luminescence; NIH3T3-HGL HSE-luciferase, MG132-induced, luminescence 8 h; stronger effect = lower value; activity change, negative = inhibition, % at 7.5 µM (by protocol); 300,000 compounds, 0.77% hits; AID 2098, 2009;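 active means more than half of replicate wells show activity change below -50%, luminescence cut by over half; inconclusive means some wells, but at most half, below -50%; inactive means no replicate well below -50%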;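 further: luciferase reports HSF-1 transcriptional activity via heat shock element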
esBAF inh = Bmi1 luciferase reporter increase in mESCs, primary screen, esBAF inhibitor project, mouse ES cells, Bmi1 luciferase knock-in, single point | AID 602393, 2012 | 350,000 compounds, 2% hits | reporter increase, % at 12.5 µM | 24 h; 100% = twice the neutral-well signal; in the data active means activation above about 40%; inconclusive means no clear call, values can overlap the other calls;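 further: a rise in the Bmi1 reporter signal indicates esBAF inhibition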
MITF act = activators of MITF-driven TRPM1 promoter reporter, primary screen, cell-based, SK-MEL-5, luciferase, single point; SK-MEL-5 TRPM1-promoter luciferase, 24 h; % of positive control, neutral wells = 0; 300,000 compounds, 0.75% hits; AID 588334, 2011; activation, % at 12.5 µM;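 active means mean activation of at least 80% with every replicate also reaching 80%; inconclusive means mean reaches 80% but some replicate falls short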
HSF1 activator = HSF-1 activators, primary screen, NIH3T3-HGL cells, MG132 stress, luminescence, single point; 300,000 compounds, 1.7% hits; activation, % at 9 µM; NIH3T3-HGL HSF-1 luciferase reporter, 8 h; 100% = twice DMSO control signal;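 active means mean replicate activation of at least 50% with a set share of replicates each reaching 50%; inconclusive means only one of those two conditions met; inactive means mean below 50% and too few replicates reaching it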
Wnt bcat act = Wnt/beta-catenin pathway activators, primary screen, cell-based, plate reader, single point. Wnt/beta-catenin reporter cell assay, activator. activation, % at 9.35 µM. 300,000 compounds, 1.2% hits; in the data active means activation above about 30%, passing the limit was not always enough; inconclusive means no clear call, values can overlap the other calls
SMARCA2 conf = SMARCA2 (BRM) function activators, confirmation, cell-based, luminescence, triplicate. activation, % at 9.1 µM. AID 652260, 2013. MG213 cells, MMTV-luciferase with dexamethasone, overnight; MG213 cells expressing E1A, Rb sequestered; DMSO wells 0%, reference activator 100%. 3,500 compounds, 30% hits. shares compounds with SMARCA2 activ;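 active means activation above its plate's cutoff, the mean activation of tested wells plus 3 SD, cut at about 7.9% in these data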
VP16 Luc act = GAL4-VP16 luciferase reporter activation, counter-screen for SMARCA2 (BRM) activator project, cell-based, pG5luc, luminescence, high throughput | 3,500 compounds, 41% hits | HEK293 GAL4-VP16 pG5luc reporter; scaled: DMSO wells 0%, SAHA wells 100% | shares compounds with SMARCA2 activ | activation, % at 9.1 µM;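 active means activation above the solvent-only control well mean plus 3 SD, averaged across control plates, cut at about 5.2% in these data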
Numbers stand for hits; i = inactive; ? = inconclusive; nt = no result shown. Most compounds without a hit are left out; they make up all but 4.3% or so of the library.

SMILES | SMARCA2 activ | HSF1 inh | esBAF inh | MITF act | HSF1 activator | Wnt bcat act | SMARCA2 conf | VP16 Luc act
O=C(COc1ccccc1)Nc1cccc(-c2nc3ccccc3[nH]2)c1 | 9.2 | i | nt | i | i | nt | i | i
Oc1ccc(-c2csc(Nc3ncccn3)n2)c(O)c1 | 9.4 | i | 82.4 | 103.7 | i | 94.1 | 11.4 | 10.3
CC(=O)C1=C(C)NC(SCC(=O)c2ccc(Cl)c(Cl)c2)=C(C#N)C1c1ccco1 (stereo unspecified) | 8.6 | i | i | i | i | i | i | i
CN1C(=O)c2cc(NC(=O)Cc3cccs3)ccc2OC[C@@H]2O[C@@H](CC(=O)O)CC[C@H]21 | nt | nt | i | nt | nt | nt | nt | nt
COc1nc(Nc2ccc(O)cc2)nc(OC(C(F)(F)F)C(F)(F)F)n1 | i | i | i | i | i | nt | nt | nt
COc1cccc(CN2CC(C(=O)N3CCCCCCC3)CCC2=O)c1 (stereo unspecified) | i | i | i | i | i | i | nt | nt
N#Cc1ccc(NCC(=O)Nc2ccc3c(c2)OCCO3)cc1 | i | i | i | i | i | i | nt | nt
CCOC(=O)c1ccc2[nH]c3c(c2c1)CCCC3 | 13 | i | 66 | i | i | i | i | 8.9
Cc1cc(NC(=O)c2ccc3c(c2)OCO3)no1 | i | i | nt | i | i | nt | nt | nt
C[C@H](CO)N1C[C@H](C)[C@H](CN(C)C(=O)Nc2ccc3c(c2)OCO3)Oc2ccc(NC(=O)CCC(F)(F)F)cc2CC1=O | nt | nt | i | nt | nt | nt | nt | nt
O=C(Nc1ccccc1)c1ccc(NCC2CCCO2)c([N+](=O)[O-])c1 (stereo unspecified) | 8.8 | i | nt | i | i | i | i | i
Cc1ccccc1N=Nc1c(C)[nH]n(C(N)=S)c1=O | 14 | i | i | i | i | i | i | i
O=[N+]([O-])c1cccc(-c2cn3ccccc3n2)c1 | 12 | i | i | i | i | 67 | 11 | i
O=C(c1cc(-c2ccc(Br)cc2)on1)N1CCCCCC1 | 9.4 | i | i | i | i | ? | i | 5.7
O=C(Oc1ccccc1C(=O)N1CCOCC1)c1ccccc1 | 8.0 | i | i | i | i | nt | i | i
O=C(N/N=C/c1cccc([N+](=O)[O-])c1)c1cccc2cc[nH]c12 | i | i | nt | i | i | i | nt | nt
O=C(CC1SC(=Nc2cccc3ccccc23)N(Cc2ccccn2)C1=O)Nc1ccccc1Br (stereo unspecified) | i | i | nt | i | i | i | nt | nt
N#CC(C#N)=C1SC(=Nc2ccccc2)C(=Nc2ccccc2)N1c1ccccc1 | 13.8 | nt | nt | i | nt | 56.0 | i | i
CCOc1ccc(CC(=O)Nc2sc(Cc3ccccc3)cc2C(N)=O)cc1OCC | i | i | i | i | i | i | nt | nt
C[C@H]1CN([C@@H](C)CO)C(=O)c2cc(NC(=O)Nc3ccc4c(c3)OCO4)ccc2O[C@H]1CN(C)C(=O)NC1CCCCC1 | nt | nt | i | nt | nt | nt | nt | nt
Cc1ccc(S(=O)(=O)N(C)C[C@@H]2Oc3c(NC(=O)c4cnccn4)cccc3C(=O)N([C@H](C)CO)C[C@H]2C)cc1 | nt | nt | i | nt | nt | nt | nt | nt
Cn1c(C(=O)Nc2ccccc2)cc2sccc21 | 9.2 | i | i | i | i | 51 | 8.7 | 7.2
CC1(C(=O)OCC(=O)NC(=O)NCc2ccccc2)CC1(Cl)Cl (stereo unspecified) | i | i | nt | i | i | i | nt | nt
CCc1cc(=O)oc2c(CN3CCN(C)CC3)c(O)ccc12 | i | i | i | i | i | i | nt | nt
O=C(CCN1C(=O)COc2ccccc21)NCCN1CCN(c2ccccc2F)CC1 | 8.7 | i | nt | i | i | i | i | i
Nc1ccc2c(c1)C(=O)c1ccccc1C2=O | 12 | i | 69 | 104 | i | 40 | 9.1 | 9.0

Bioassay records from PubChem BioAssay.
